# Key:
# Experiment in all cases: PBM binding z-score (relative to random genomic background probes); higher = stronger binding; sequences stand for … in GC…GCGATTGACAGCGTAGAATGAAGG
# [1] = system: FXR:RXRa (NR concentration 270 nM, RXRa partner concentration 90 nM)
# Procedure, shortened: (§1)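 Binding z-scores take random background probes as their reference. They come from custom Agilent 4×180K protein-binding microarrays incubated 1 h with ligand-free nuclear receptor dimers, with antibodies against each partner (one per run) detecting binding. Scanned fluorescence was regression-normalized.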
# [2] = system: LXRa:RXRa (NR concentration 270 nM, RXRa partner concentration 90 nM)
# Procedure, shortened: as §1
# [3] = system: LXRa homodimer (NR concentration 270 nM)
# Procedure, shortened: as §1
# [4] = system: LXRb:RXRa (NR concentration 270 nM, RXRa partner concentration 90 nM)
# Procedure, shortened: as §1
# [5] = system: LXRb homodimer (NR concentration 270 nM)
# Procedure, shortened: as §1
# [6] = system: PPARa:RXRa (NR concentration 270 nM, RXRa partner concentration 90 nM)
# Procedure, shortened: as §1
# [7] = system: PPARg:RXRa (NR concentration 180 nM, RXRa partner concentration 90 nM)
# Procedure, shortened: as §1
# [8] = system: PPARg:RXRa 270nM:90nM, anti-RXR (NR concentration 270 nM, RXRa partner concentration 90 nM)
# Procedure, shortened: as §1
# [9] = system: PPARg:RXRa 30nM:10nM, anti-RXR (NR concentration 30 nM, RXRa partner concentration 10 nM)
# Procedure, shortened: as §1
# [10] = system: PPARg:RXRa 90nM:30nM, anti-RXR (NR concentration 90 nM, RXRa partner concentration 30 nM)
# Procedure, shortened: as §1
# [11] = system: PPARg:RXRa DBDmut IVT, anti-RXR (DBD mutation: RXRa K156A/R161A, NR concentration 270 nM, RXRa partner concentration 90 nM)
# Procedure, shortened: as §1
# [12] = system: PPARg:RXRa IVT, anti-PPARg (NR concentration 270 nM, RXRa partner concentration 90 nM)
# Procedure, shortened: as §1
# [13] = system: PPARg DBDmut:RXRa IVT, anti-PPARg (DBD mutation: PPARg1 K132A/R137A, NR concentration 270 nM, RXRa partner concentration 90 nM)
# Procedure, shortened: as §1
# [14] = system: PPARg DBDmut IVT, anti-PPARg (DBD mutation: PPARg1 K132A/R137A, NR concentration 270 nM)
# Procedure, shortened: as §1
# [15] = system: PPARg homodimer (NR concentration 180 nM)
# Procedure, shortened: as §1
# [16] = system: PXR:RXRa (NR concentration 270 nM, RXRa partner concentration 90 nM)
# Procedure, shortened: as §1
# [17] = system: PXR homodimer (NR concentration 270 nM)
# Procedure, shortened: as §1
# [18] = system: RARa:RXR (NR concentration 270 nM, RXRa partner concentration 90 nM)
# Procedure, shortened: as §1
# [19] = system: RARa homodimer (NR concentration 270 nM)
# Procedure, shortened: as §1
# [20] = system: RARb:RXRa (NR concentration 270 nM, RXRa partner concentration 90 nM)
# Procedure, shortened: as §1
Sequence,PBM binding z-score [1],PBM binding z-score [2],PBM binding z-score [3],PBM binding z-score [4],PBM binding z-score [5],PBM binding z-score [6],PBM binding z-score [7],PBM binding z-score [8],PBM binding z-score [9],PBM binding z-score [10],PBM binding z-score [11],PBM binding z-score [12],PBM binding z-score [13],PBM binding z-score [14],PBM binding z-score [15],PBM binding z-score [16],PBM binding z-score [17],PBM binding z-score [18],PBM binding z-score [19],PBM binding z-score [20]
TAGCCTAGGTCATTCAGGGGCGAGTATAGAAAGC,5.04,5.21,0.875,3.77,1.13,3.69,2.21,2.4,0.501,1.61,1.58,3.05,0.363,0.38,1.3,4.17,-0.00215,3.55,0.172,3.89
ATCTCTTGGTAAGACTCAGTTCAGTGAAGAACGC,0.584,0.976,0.839,0.676,1.08,0.0896,-0.159,0.141,0.448,0.216,0.682,0.216,1.42,1.19,1.11,1.12,2.04,0.274,1.84,0.518
TCATATAGGTAAATTCTAGGTGAAAGTCCGATCT,1.45,1,0.27,0.797,0.0785,2.29,1.84,3.22,4.21,3.75,3.83,4.08,1.26,1.32,1.09,0.778,0.524,1.22,1.61,0.593
TCTTGTAGATCAATAGATGTTAAGAAAGTGCGCT,0.0811,0.309,0.0852,0.0203,-0.00365,-0.0219,0.251,1.64,3.17,2.42,1.57,0.386,0.918,1.19,-0.501,0.533,0.037,0.616,0.125,-0.26
GCAGCTAGGTCAGGTTGGTCAGCTAACGGGTACG,1.03,0.422,-0.282,-0.023,-0.983,1.2,0.443,0.714,-0.586,-0.0508,2.64,2.05,-0.736,-1.04,0.817,-0.0764,-0.615,0.573,0.479,3.28
TGAATGAGGTTAATGATCAGGGAACGTGGCGTCG,1.4,1.33,-0.115,0.692,0.285,2.39,1.58,1.84,0.601,1.17,2.04,1.98,1.1,0.18,0.483,0.561,0.0582,0.918,0.17,1.52
CGTCCAGGGTCAGCAGGTCAGTGAAAGCGACGTG,5.44,3.06,-0.214,3.1,-0.458,5.11,4.16,4.41,0.684,2.92,1.76,3.07,-0.496,-0.836,2.79,3.35,0.0152,4.85,0.53,4.69
